From PubChem
D1 allo mod – D1 dopamine receptor (human) allosteric modulation. HEK293 D1, CRE-luciferase, dopamine EC30 potentiation; actives deviate in either direction. hit rate 5.9% among 58,000. P21728. B-score at 10 µM. AID 641;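 active = luminescence count or its row- and column-corrected plate score outside the 99.7% band of the plate's sample wells, on either side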
PostGolgi ctrl – growth of the yeast control strain, post-Golgi counter-screen. efflux-deficient yeast background strain, growth absorbance A615, 16 h. inhibition, % at 10 µM. hit rate 5% among 98,000
PLAP activator – human PLAP activation. activation fold at 20 µM. AID 696. purified PLAP enzyme, luminescent substrate read-out; hits give high values. hit rate 1.2% among 96,000. P05187; in the data active = activation fold above about 2
hDAT+cocaine – changed human dopamine transporter uptake under cocaine IC80; LLC-PK1 hDAT cells, [14C]-dopamine uptake with cocaine IC80; actives deviate in either direction; hit rate 1.3% among 110,000; B-score at 10 µM; AID 449768; Q01959;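 active = Z score or B-score, a plate-position-corrected score, falls beyond the plate's 99.7% confidence bounds, in either direction; inactive = both scores lie inside the 99.7% bounds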
PostGolgi yeast – growth inhibition of a yeast mutant, post-Golgi transport screen | post-Golgi transport phenotypic cell assay | inhibition, % at 10 µM | hit rate 0.9% among 98,000 | AID 739;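 note: yeast cells grown in 1536-well plates; yeast grown about 18 h at 30C before absorbance read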
Cav32 inh – blocks human Cav3.2 T-type calcium channel; AID 449739; hit rate 4% among 100,000; Cav3.2-expressing cells, Fluo-4 calcium fluorescence FDSS; hits give low values; B-score at 10 µM;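 active = single-dose well whose peak fluorescence ratio is a statistical outlier from its plate by either plate-standardised score or position-corrected B-score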
Numbers stand for hits; . = inactive; / = no result given. Most compounds without a hit are left out; they make up all but 12% or so of the library. Cut-off read from the data, not from the text of the source, unless noted: active = inhibition above about 30%; inactive = the rest.

SMILES | D1 allo mod | PostGolgi ctrl | PLAP activator | hDAT+cocaine | PostGolgi yeast | Cav32 inh
CCc1nc(N2CCOCC2)c(C#N)c2c1CCCC2 | / | . | . | . | . | -4.46
CCS(=O)(=O)N1CCC(NC(=O)C2CCCCC2)CC1 | . | . | . | . | . | .
Cc1ccc(CSc2nnc(-c3ccco3)o2)cc1 | / | . | . | . | . | .
Cc1cc(C)c(Cn2c(=O)n(CCCC(=O)NCc3ccco3)c(=O)c3ccccc32)c(C)c1 | . | / | / | . | / | /
COc1ccc(C(=O)Nc2ccc(S(=O)(=O)NC(C)=O)cc2)cc1 | . | 36 | . | . | . | .
CCc1ccc(C(=O)CN(C#N)c2nc(C)cc(C)n2)cc1 | / | . | 2.7 | . | . | .
CCn1c(=NC(=O)CSC(C)=O)sc2cc(F)ccc21 | . | . | . | . | . | -11
Cc1ccccc1OCC(=O)NCC1CCCO1 (stereo not drawn) | . | . | . | . | . | .
CCCCCOc1ccc(C(=O)NCC(=O)NCC(=O)OCC)cc1 | . | . | . | . | . | .
CCC(CC)c1nc(NCCC(=O)O)c2ccccc2n1 | . | . | . | . | . | .
c1ccc(OCc2nc(-c3cccs3)no2)cc1 | / | . | . | . | . | .
O=C(CSc1nnc(-c2cccs2)n1-c1ccccc1)N1CCc2ccccc21 | . | / | / | / | / | /
CCn1c(=O)cc(SCC(=O)NCCN2CCN(Cc3ccccc3)CC2)c2ccccc21 | . | 34 | . | . | . | .
COc1cc(CCCN2C(=S)NC[C@@H]2Cc2ccccc2)cc(OC)c1OC | / | / | / | 3 | / | .
CC(C)(C)OC(=O)N1CCN(c2ccc(NC(=O)c3cc4ccccc4oc3=O)cc2)CC1 | . | / | / | / | / | /
C/C(=C\C(=O)c1ccc(Cl)cc1)NCc1ccc2c(c1)OCO2 | / | . | . | . | . | .
Cc1ccc(C)c(NC(=S)NNC(=O)c2ccc(Br)o2)c1 | / | . | 2.3 | / | . | /
COc1ccc(N2C(=O)CSC2c2ccc3c(c2)OCO3)c(OC)c1 (stereo not drawn) | . | 31 | . | . | . | .
Cc1ccc(OCCN2CCN(c3ncnc4sc(C)c(C)c34)CC2)cc1 | / | . | 2.2 | . | . | -3.6
Cc1ccc(N2C(=O)C(O)(C(F)(F)F)C3=C2CC(C)(C)CC3=O)cc1C (stereo not drawn) | / | . | . | . | . | .
CCN1CCN(c2ccc(NC(=O)COc3ccccc3Cl)cc2)CC1 | -5 | . | . | . | . | .
Cc1nc(NC(C)c2ccccc2)c2oc3ccccc3c2n1 (stereo not drawn) | . | 74 | . | . | . | .
CC(=O)OC1c2ccccc2C(=O)N1Cc1ccccc1Cl (stereo not drawn) | . | . | . | . | . | .
C=CCNc1nc(N2CCCC2)nc2ccccc12 | -4.5 | . | . | / | . | /
CC(=O)c1ccc(N2CCN(C(=O)c3ccc(Br)cc3)CC2)c(F)c1 | . | 53.6 | . | . | 86.8 | .
SMILES | D1 allo mod | PostGolgi ctrl | PLAP activator | hDAT+cocaine | PostGolgi yeast | Cav32 inh
O=C(ON=C1CCN(S(=O)(=O)c2ccccc2)CC1)c1ccc(F)cc1 | / | . | / | . | . | .
CCN(CC)S(=O)(=O)c1ccc(Cc2ncc(C(F)(F)F)cc2Cl)s1 | / | . | . | . | . | -3.68
O=C(CN(Cc1ccc2c(c1)OCO2)C(=O)CSc1nc2ccccc2o1)NC1CCCCC1 | . | . | . | . | . | -3.93
O=C(O)C1=C[C@H](c2ccc3c(c2)OCO3)C[C@H](OCCCCO)O1 | / | / | / | . | / | .
CC1C(=NO)C(C)C(c2ccc(N(C)C)cc2)NC1c1ccc(N(C)C)cc1 (stereo not drawn) | / | . | . | / | . | /
O=C(Nc1ccc2c(c1)OCCO2)C1CCC1 | . | . | . | . | . | .
O=C(NC(NC(=S)Nc1ccc(Cl)c(Cl)c1)C(Cl)(Cl)Cl)c1ccco1 (stereo not drawn) | / | . | . | -3.83 | . | .
COc1cccc(NC(=O)c2nn(C)cc2Br)c1 | / | / | / | . | / | .
CC1CCN(c2ccc(C(=O)NCc3cccs3)cn2)CC1 | . | . | . | . | . | .
Cc1ccc(/C(O)=C2\C(=O)C(=O)N(CC(C)O)C2c2ccc(N(C)C)cc2)cc1 (stereo not drawn) | . | . | . | . | . | .
Cc1cc(N2CCN(c3ccccc3)CC2)nc(-n2nc(C)cc2C)n1 | . | . | . | . | . | .
COc1ccc(OC)c(NC(=O)CSc2nnc(N)s2)c1 | / | . | . | . | . | .
COc1cc(CC(=O)Oc2ccc3c(c2)OCO3)cc(OC)c1OC | . | . | . | . | . | .
O=C(c1cn(-c2ccccc2)nc1-c1cccs1)N1CCN(c2ccc(F)cc2)CC1 | / | 48 | . | . | . | /
O=C(CN1CCN(S(=O)(=O)c2ccccc2)CC1)Nc1ccc2c(c1)OCO2 | . | . | . | . | . | .
COc1cccc(C2C=C(c3ccc(Br)s3)Nc3ncnn32)c1OC (stereo not drawn) | . | . | . | . | . | .
O=C(c1ccccc1[N+](=O)[O-])N1CCC(Cc2ccccc2)CC1 | / | . | . | . | . | .
O=C(CSc1ncn(-c2ccccc2)n1)Nc1nc2c(s1)CCCC2 | . | 46 | . | . | . | -4.2
Cc1cccc(N2CCN(C(=O)CCn3c(=S)[nH]c4cc5c(cc4c3=O)OCO5)CC2C)c1 (stereo not drawn) | . | . | . | . | . | -4
COC(=O)C(/C=N/OCc1ccc([N+](=O)[O-])cc1)NC(=O)c1cccc(Cl)c1 (stereo not drawn) | / | . | . | . | . | .
Cc1oc(-c2ccc3c(c2)OCCO3)cc1C(=O)O | -6.2 | / | . | . | / | .
Cc1cccc(-c2nc(CSCC(=O)N3CCN(c4ccccn4)CC3)c(C)o2)c1 | . | . | . | . | . | .
Cc1ccc(-c2noc(CSc3nnnn3C3CCCCC3)n2)cc1 | / | 40 | . | . | . | -4.6
CC1CC(C)CN(C(=O)c2ccccc2Nc2ccc(SC(F)F)cc2)C1 (stereo not drawn) | / | . | . | . | . | -4.2
O=C(CN1CCC(O)(c2ccc3c(c2)OCO3)CC1)OC1CCCCC1 | . | 41 | . | . | . | .
SMILES | D1 allo mod | PostGolgi ctrl | PLAP activator | hDAT+cocaine | PostGolgi yeast | Cav32 inh
CCN1N=C(c2cc(Cl)sc2Cl)CSC1=O | / | / | / | . | / | .
CC(C)(C)[C@H]1C=C(C(=O)NCc2ccccc2)O[C@@H](OCCCCO)C1 | / | / | / | . | / | .
CCCOc1ccc(C(=O)NNC(=S)NC(=O)CC)cc1 | / | 98.9 | . | . | 76.1 | .
N#Cc1nc(-c2cccc(Cl)c2)oc1NCc1cccnc1 | / | . | 2 | . | . | .
Cc1ccc(Sc2ncccc2COC(=O)Nc2c(C)cccc2C)cc1 | / | . | . | . | . | -5.5
CCOC(=O)c1nnc(-c2ccccc2)nc1NCc1ccccc1 | / | 35 | . | . | . | .
COc1ccccc1-c1c(C)nn2c(N3CCCCCC3)cc(C)nc12 | . | 31.1 | . | . | . | .
